# Test results: article PMC8384837, “Expanding the binding specificity for RNA recognition by a PUF domain”
# Legend:
# Test in all cases: yeast three-hybrid, YBZ-1, SC-Leu-His + 0.5 mM 3-AT, 4 days
# Settings in all cases: tags: N-Gal4 AD-HA kept; label: inside an RPR1-promoter hybrid RNA with tandem MS2 sites; ssRNA
# PUM1 PUF domain R3-QFR = PUM1 PUF domain R3-QFR (Homo sapiens, UniProt Q14671 828-1176, C935Q;R936F;Q939R)
# Procedure, shortened: (§1)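 Sequencing with Illumina followed PCR amplification of the repeat regions from transformants grown four days on SC-Leu (input) or SC-Leu-His + 0.5 mM 3-AT (selection). The transformants were strain YBZ-1 with a LexA–MS2 coat fusion and a HIS3 reporter, carrying Pumilio-1 PUF domain libraries and matching RNA elements. The interaction score is the log change in variant frequency from input to selection, computed in log2 with a pseudocount of 1 for absent variants.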
# PUM1 PUF domain R5-DWE = PUM1 PUF domain R5-DWE (Homo sapiens, UniProt Q14671 828-1176, C1007D;R1008W;Q1011E)
# Procedure, shortened: as §1
# PUM1 PUF domain R4-PYA = PUM1 PUF domain R4-PYA (Homo sapiens, UniProt Q14671 828-1176, N971P;H972Y;Q975A)
# Procedure, shortened: as §1
# PUM1 PUF domain R4-PWR = PUM1 PUF domain R4-PWR (Homo sapiens, UniProt Q14671 828-1176, N971P;H972W;Q975R)
# Procedure, shortened: as §1
# PUM1 PUF domain R2-IFA = PUM1 PUF domain R2-IFA (Homo sapiens, UniProt Q14671 828-1176, N899I;Y900F;Q903A)
# Procedure, shortened: as §1
# PUM1 PUF domain R3-HRS = PUM1 PUF domain R3-HRS (Homo sapiens, UniProt Q14671 828-1176, C935H;Q939S)
# Procedure, shortened: as §1
# PUM1 PUF domain R7-KHG = PUM1 PUF domain R7-KHG (Homo sapiens, UniProt Q14671 828-1176, S1079K;N1080H;E1083G)
# Procedure, shortened: as §1
sequence,measurement,setting,value
GGCUAGAACUAGUGGAUCCCCCGGCGCCCGGCGGCUCGAGCCCGGGUAAGUGUAACUAGUCUGCAUGCCGCCGGGCGCCAUGCCUGCAGGUCGACUCUAGAAAACAUG,binding signal,PUM1 PUF domain R3-QFR,7.11 log2 enrichment (interaction score)
GGCUAGAACUAGUGGAUCCCCCGGCGCCCGGCGGCUCGAGCCCGGGUAAGUGUAAAUAGUCUGCAUGCCGCCGGGCGCCAUGCCUGCAGGUCGACUCUAGAAAACAUG,binding signal,PUM1 PUF domain R5-DWE,3.79 log2 enrichment (interaction score)
same,binding signal,PUM1 PUF domain R4-PYA,4.99 log2 enrichment (interaction score)
same,binding signal,PUM1 PUF domain R4-PWR,1.17 log2 enrichment (interaction score)
GGCUAGAACUAGUGGAUCCCCCGGCGCCCGGCGGCUCGAGCCCGGGUAAGUGUAAAAAGUCUGCAUGCCGCCGGGCGCCAUGCCUGCAGGUCGACUCUAGAAAACAUG,binding signal,PUM1 PUF domain R2-IFA,4.76 log2 enrichment (interaction score)
GGCUAGAACUAGUGGAUCCCCCGGCGCCCGGCGGCUCGAGCCCGGGUAAGUGUAAGUAGUCUGCAUGCCGCCGGGCGCCAUGCCUGCAGGUCGACUCUAGAAAACAUG,binding signal,PUM1 PUF domain R3-HRS,2.22 log2 enrichment (interaction score)
GGCUAGAACUAGUGGAUCCCCCGGCGCCCGGCGGCUCGAGCCCGGGUAAGUGUACAUAGUCUGCAUGCCGCCGGGCGCCAUGCCUGCAGGUCGACUCUAGAAAACAUG,binding signal,PUM1 PUF domain R4-PYA,5.06 log2 enrichment (interaction score)
same,binding signal,PUM1 PUF domain R4-PWR,5.54 log2 enrichment (interaction score)
GGCUAGAACUAGUGGAUCCCCCGGCGCCCGGCGGCUCGAGCCCGGGUAAGUAUAAAUAGUCUGCAUGCCGCCGGGCGCCAUGCCUGCAGGUCGACUCUAGAAAACAUG,binding signal,PUM1 PUF domain R7-KHG,2.59 log2 enrichment (interaction score)
